Measured values reported in PubChem BioAssay (Tox21).
Records with an inconclusive call do not appear. A call without a number means that no potency is given here. Activity calls are given as the source filed them. Calls follow the shape of the full dose curve.

Test: p53 small molecule agonists, cell-based qHTS assay with human liver microsomes (AID 1963577);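 also: p53 response element beta-lactamase reporter cells with liver microsomes plus NADPH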
Summary of the method: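 Fluorescence of the beta-lactamase reporter in p53RE-bla cells, detected with LiveBLAzer substrate (2 h, room temperature, dark), served as the read-out after 16 h compound exposure at 37 C with human liver microsomes and NADPH, each 0.5 mg/mL final.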

Compound | Potency
CNC(=O)NC(O)C(Cl)(Cl)Cl (centres undefined) | inactive
Nc1ccncc1 | inactive
O=C(O)c1ccc(=O)[nH]c1 | inactive
COC(=O)Cc1ccccc1 | inactive
CC(C)CCCCCOC(=O)c1ccccc1C(=O)OCCCCCC(C)C | inactive
O=NN1CCCCCC1 | inactive
Nc1ccc(Cl)c(Cl)c1 | inactive
CCCCOP(=O)(CCCC)OCCCC | inactive
CC1(C)C(C=C(Cl)Cl)C1C(=O)OC(C#N)c1ccc(F)c(Oc2ccccc2)c1 (centres undefined) | inactive
CCCCOC(=O)CCC(=O)OCCCC | inactive
C=CCN1C[C@H](C)N([C@H](c2ccc(C(=O)N(CC)CC)cc2)c2cccc(OC)c2)C[C@H]1C | inactive
CCCCCCCCCBr | inactive
CC(C)=CC1C(C(=O)OCN2C(=O)C3=C(CCCC3)C2=O)C1(C)C (centres undefined) | inactive
CSc1nc(NC(C)C)nc(NC(C)C)n1 | inactive
CC(C)(C)C(=O)Cl | inactive
Cc1nn(-c2cc(NS(C)(=O)=O)c(Cl)cc2Cl)c(=O)n1C(F)F | inactive
O=c1oc2ccccc2c(O)c1C(CC(O)c1ccc(-c2ccc(Br)cc2)cc1)c1ccccc1 (centres undefined) | inactive
CCc1cc(C)cc(CC)c1-c1c(OC(=O)C(C)(C)C)n2n(c1=O)CCOCC2 | inactive
CCC(=O)c1ccccc1 | inactive
CC(C)OC(=S)S | inactive
CC(=[OH+])/C=C(/C)[O-].CC(=[OH+])/C=C(\C)[O-].CC(=[OH+])/C=C(\C)[O-].[Al] | inactive
Nc1ccc(-c2ccc(N)c(Cl)c2)cc1Cl | inactive
Cc1cc(-c2ccc(N)c(C)c2)ccc1N | inactive
C[C@]12CCC(=O)C=C1CC[C@@H]1[C@@H]2CC[C@@]2(C)[C@H]1CC[C@]2(C)O | inactive
N#CSCSC#N | inactive
O=[N+]([O-])c1c(Cl)c(Cl)c(Cl)c(Cl)c1Cl | inactive
CCCCC1C(=O)NC(=O)N(C2CCCCC2)C1=O (centres undefined) | inactive

Compound | Potency
c1ccc2c(c1)sc1ccccc12 | inactive
CN(C)C(=O)C(c1ccccc1)c1ccccc1 | inactive
C#C[C@]1(O)CC[C@H]2[C@@H]3CCC4=CC(=O)CC[C@]4(C)[C@H]3CC[C@@]21C | inactive
COc1nc(C)nc(NC(=O)NS(=O)(=O)c2ccccc2Cl)n1 | inactive
ClCc1ccccc1 | inactive
[O]=[Cr][O][Cr]=[O] | inactive
CNCC(O)c1ccc(O)cc1 (centres undefined) | inactive
CCCC1CCCCN1 (centres undefined) | inactive
NC(=O)CF | inactive
Cc1cc(O)ccc1Cl | inactive
CCOC(=O)c1cncn1C(C)c1ccccc1 (centres undefined) | inactive
CCCN(CCC)N=O | inactive
C/C=C/CC#N | inactive
CCCCN(CC)c1c([N+](=O)[O-])cc(C(F)(F)F)cc1[N+](=O)[O-] | inactive
CC(C)OC(=O)Cc1ccccc1 | inactive
C(=NC1CCCCC1)=NC1CCCCC1 | inactive
CCCSC(=O)Cl | inactive
CC(Cl)CCl (centres undefined) | inactive
CCC/C=N/O | inactive
CC(C)(c1ccccc1)c1cc(-n2nc3ccccc3n2)c(O)c(C(C)(C)c2ccccc2)c1 | inactive
COCC(=O)N(c1c(C)cccc1C)N1CCOC1=O | inactive
CC(C)(C)C(=O)C(Cl)Cl | inactive
CC(C)C(C)(N)C#N (centres undefined) | inactive
CCCCON=O | inactive
O=c1n(Cl)c(=O)n(Cl)c(=O)n1Cl | inactive
CC(=O)C1CCOC1=O (centres undefined) | inactive
c1ccc(P(c2ccccc2)c2ccccc2)cc1 | inactive
